{
  "source": "the OligoGym collection",
  "data": [
    {"biological_target": "HIST1H4B", "assay": "pooled miR-30 sensor sort-seq; sequence = guide strand", "settings": "shRNA", "values": [
      {"sequence": "TACCCAAACCTTTACCGCCTTT", "sensor-assay potency score (higher = more potent)": -0.866},
      {"sequence": "TAAACCACATCCATGGCAGTGA", "sensor-assay potency score (higher = more potent)": 0.196},
      {"sequence": "TATCCCGCAGCACTTTTCGGTG", "sensor-assay potency score (higher = more potent)": -1.57},
      {"sequence": "TCCTTGACGCTTGAGCGCGTAA", "sensor-assay potency score (higher = more potent)": -1.7},
      {"sequence": "TGACAGTCTTGCGCTTGGCGTG", "sensor-assay potency score (higher = more potent)": -1.49},
      {"sequence": "TTGGATGTTATCCCGCAGCACT", "sensor-assay potency score (higher = more potent)": -1.27},
      {"sequence": "AACACCTTGAGAACGCCACGAG", "sensor-assay potency score (higher = more potent)": -0.445},
      {"sequence": "TTATCCCGCAGCACTTTTCGGT", "sensor-assay potency score (higher = more potent)": -0.874},
      {"sequence": "ATCCATGGCAGTGACAGTCTTG", "sensor-assay potency score (higher = more potent)": -0.826},
      {"sequence": "TCTCCTCATAAATCAAACCGGA", "sensor-assay potency score (higher = more potent)": -1.02},
      {"sequence": "AATCAAACCGGAAATTCGCTTA", "sensor-assay potency score (higher = more potent)": 0.0174},
      {"sequence": "TTTGGTGATGCCTTGGATGTTA", "sensor-assay potency score (higher = more potent)": 0.361}
    ]},
    {"biological_target": "HIST1H4G", "assay": "pooled miR-30 sensor sort-seq; sequence = guide strand", "settings": "shRNA", "values": [
      {"sequence": "TATCGCTCAGTACCTTGCGATG", "sensor-assay potency score (higher = more potent)": -1.74},
      {"sequence": "TTGAGCACGTAGACCACGGCCA", "sensor-assay potency score (higher = more potent)": -0.24},
      {"sequence": "ACACCTTGAACACCCGGCGGGT", "sensor-assay potency score (higher = more potent)": -1.05},
      {"sequence": "ACATTTTCCAGGAACACCTTGA", "sensor-assay potency score (higher = more potent)": -0.0469},
      {"sequence": "TTTGAGCACGTAGACCACGGCC", "sensor-assay potency score (higher = more potent)": -0.756},
      {"sequence": "ATTATCGCTCAGTACCTTGCGA", "sensor-assay potency score (higher = more potent)": -0.081},
      {"sequence": "AACACCTTGAACACCCGGCGGG", "sensor-assay potency score (higher = more potent)": -0.571},
      {"sequence": "ATATTATCGCTCAGTACCTTGC", "sensor-assay potency score (higher = more potent)": -0.774},
      {"sequence": "AGGAACACCTTGAACACCCGGC", "sensor-assay potency score (higher = more potent)": -0.945},
      {"sequence": "AATATTATCGCTCAGTACCTTG", "sensor-assay potency score (higher = more potent)": -1.22},
      {"sequence": "TTATCGCTCAGTACCTTGCGAT", "sensor-assay potency score (higher = more potent)": -0.526},
      {"sequence": "TACCAGATCACATTTTCCAGGA", "sensor-assay potency score (higher = more potent)": -0.129}
    ]},
    {"biological_target": "HIST2H2AB", "assay": "pooled miR-30 sensor sort-seq; sequence = guide strand", "settings": "shRNA", "values": [
      {"sequence": "TTGGGCAACAGGACAGCCTGGA", "sensor-assay potency score (higher = more potent)": 0.319},
      {"sequence": "GTAACTTGTTGAGCTCTTCGTC", "sensor-assay potency score (higher = more potent)": -0.977},
      {"sequence": "TAACTTGTTGAGCTCTTCGTCA", "sensor-assay potency score (higher = more potent)": -0.534},
      {"sequence": "TTGAGCTCTTCGTCATTCCTCA", "sensor-assay potency score (higher = more potent)": 0.203},
      {"sequence": "AACTTGTTGAGCTCTTCGTCAT", "sensor-assay potency score (higher = more potent)": -0.274},
      {"sequence": "TTGTGACTCTCCGTTTTCTTGG", "sensor-assay potency score (higher = more potent)": -0.765},
      {"sequence": "TTTTCTTGGGCAACAGGACAGC", "sensor-assay potency score (higher = more potent)": -1.07},
      {"sequence": "TTCGTCATTCCTCACGGCTAGT", "sensor-assay potency score (higher = more potent)": -0.686},
      {"sequence": "TGACTCTCCGTTTTCTTGGGCA", "sensor-assay potency score (higher = more potent)": 0.0701},
      {"sequence": "TCTTCGTCATTCCTCACGGCTA", "sensor-assay potency score (higher = more potent)": -1.31},
      {"sequence": "TGGATATTGGGCAAGACGCCGC", "sensor-assay potency score (higher = more potent)": -1.14},
      {"sequence": "ACTTGTTGAGCTCTTCGTCATT", "sensor-assay potency score (higher = more potent)": -1.57}
    ]}
  ]
}
